Experimental data reported in the supplement of paper PMC4166925.
± gives the standard deviation of the averaged measurements. Whole data set: some 33,000 sequences, median “E-score (dimensionless, -0.5 to 0.5)” near -0.049, cut for the highest 2% near 0.37. The sample as a whole holds a higher share of the highest values than the screen did.

Test system: T1, PmTbr T-box DNA-binding domain (GST fusion)
T1 sequence: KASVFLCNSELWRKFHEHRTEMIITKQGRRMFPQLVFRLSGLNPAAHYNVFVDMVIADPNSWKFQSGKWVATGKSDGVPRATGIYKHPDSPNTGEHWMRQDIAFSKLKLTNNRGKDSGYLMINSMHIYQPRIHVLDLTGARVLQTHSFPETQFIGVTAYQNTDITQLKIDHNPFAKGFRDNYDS
Experiment: PBM E-score of 8-mer (E-score (dimensionless, -0.5 to 0.5)); Tbr is Tbrain of the sea star Patiria miniata (Pm) or the sea urchin Strongylocentrotus purpuratus (Sp); higher = stronger binding preference
Conditions: the construct has about 5 more residues each side
Procedure: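 Universal protein-binding microarray (Agilent AMADID 016060, 60-bp probes with a 35-bp variable region) incubated with 200 nM GST-fused Patiria miniata Tbr T-box DNA-binding domain (residues 272-466) in PBS pH 7.5. Scored for every ungapped 8-mer (given with its reverse complement) by the Universal PBM Analysis Suite as E-score (modified Wilcoxon-Mann-Whitney enrichment, range -0.5 to 0.5; >0.45 counts as bound) and Z-score of median probe intensity. Two replicate arrays (datasets 1 and 2).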
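Note: 200 nM protein in PBS on universal arrays averaged over duplicate arrays.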

Sequence | PBM E-score of 8-mer
GGGCCCAA | -0.154 ± 0.022
GATGTTGC | -0.0903 ± 0.014
AGAGGTTC | -0.124 ± 0.022
TCGCGAAA | 0.409 ± 0.025
GCTCTAGA | -0.268 ± 0.07
GTATCCAC | 0.0223 ± 0.03
ACGTGAAC | 0.112 ± 0.051
AATTCGCG | 0.303 ± 0.035
CGCGTGAA | 0.398 ± 0.033
CATGTCAA | -0.00945 ± 0.065
AGGGGGAA | -0.14 ± 0.053
ATGCGATA | 0.0765 ± 0.014
ATTGCTCG | -0.0286 ± 0.034
AGGTGACT | 0.31 ± 0.015
ATAAGGTC | -0.146 ± 0.021
ACACCCCA | 0.382 ± 0.015
CAAACCCC | -0.155 ± 0.069
AGGTGACG | 0.4629 ± 0.0014
AGGCTCTG | -0.0891 ± 0.012
AAACTTCG | 0.00852 ± 0.068
ATTGGCAC | 0.385 ± 0.0064
ACTCAAAT | -0.125 ± 0.039
CCGTGTCG | 0.144 ± 0.045
CATCGCAC | 0.373 ± 0.023
ATGTGCCC | -0.0261 ± 0.068
CGATTCAC | 0.143 ± 0.0046

Sequence | PBM E-score of 8-mer
CGAAAGTC | 0.0804 ± 0.023
CTGTGTGA | 0.298 ± 0.018
CGACTTGC | 0.161 ± 0.025
CCACTTAC | 0.201 ± 0.0076
GTTGTCGA | 0.241 ± 0.021
TCTTGCCA | 0.0678 ± 0.023
GTCAGTGA | 0.122 ± 0.036
GATATCTA | -0.117 ± 0.025
GATTACGA | -0.00232 ± 0.07
ACGTGTTC | 0.2198 ± 0.001
GCTGACAC | 0.398 ± 0.013
ATGGGCCA | -0.105 ± 0.04
AAACGGCA | 0.0707 ± 0.068
ACACTCTG | 0.2899 ± 0.00065
CTGTCAAG | 0.2006 ± 0.0012
GACTGACA | 0.142 ± 0.069
GAGCTTCA | -0.137 ± 0.0098
CGGGTGTA | 0.0538 ± 0.035
GACACATC | 0.372 ± 0.0069
CACAGGTC | 0.15 ± 0.028
CCCGCACC | 0.3 ± 0.031
CGCAACAC | 0.356 ± 0.033
AAGGTGCT | 0.441 ± 0.0066
TCTTCCCA | 0.114 ± 0.031
AAGATGGA | -0.228 ± 0.058
ACTGCGAC | 0.0881 ± 0.0041

Sequence | PBM E-score of 8-mer
CCCGAGGG | -0.251 ± 0.11
AAGCGCGG | 0.0485 ± 0.038
GGAGGTCA | 0.0158 ± 0.0067
CCTAAAAC | -0.00751 ± 0.035
GAGTGTGA | 0.4754 ± 0.0017
TACGCACA | -0.0799 ± 0.0095
AGCGAAAG | -0.0461 ± 0.031
ACCCTTGC | 0.0156 ± 0.051
AGAGTTCG | -0.201 ± 0.018
ACTAGACC | -0.3241 ± 0.0027
CATCGCGA | 0.15 ± 0.043
ATGTAGAC | -0.237 ± 0.043
AGCCCCGC | -0.0835 ± 0.072
TAGGGTCA | -0.0997 ± 0.066
CTTACACC | 0.395 ± 0.013
GCTGACTA | -0.0402 ± 0.059
ATAAGGTG | 0.387 ± 0.0095
CAGTGTGG | 0.249 ± 0.013
ATAGGCAT | -0.337 ± 0.021
AAGTTAGC | 0.192 ± 0.011
TTGCTAAA | 0.241 ± 0.078
GAACACTC | 0.0811 ± 0.024
ACTTGTTA | 0.372 ± 0.044
ACACTGTG | 0.227 ± 0.0059
CTTGACAA | 0.328 ± 0.0034
ACCAGCCT | -0.14 ± 0.082

Sequence | PBM E-score of 8-mer
ACACGTGG | 0.307 ± 0.022
GTGGGCCA | -0.191 ± 0.031
AGAACATG | -0.102 ± 0.0022
GCGTGACA | 0.365 ± 0.0062
CACAGTCC | 0.0117 ± 0.032
CTTGTCGC | 0.277 ± 0.012
CCACTTAG | -0.0105 ± 0.01
GCTTCACA | 0.301 ± 0.014
CCCCTCCG | 0.137 ± 0.019
CTGTTCAC | 0.263 ± 0.012
ATATGTTG | 0.0196 ± 0.038
CAGGTGAA | 0.1748 ± 0.0016
GGGTGCTA | 0.4326 ± 0.0028
GACTGCGC | -0.107 ± 0.044
ATGTTATA | -0.0814 ± 0.076
AAATTCAC | 0.263 ± 0.021
CTGCGAAC | 0.324 ± 0.013
TCACCTAA | 0.383 ± 0.0065
AGTGACCA | 0.0489 ± 0.11
AACACCGT | 0.329 ± 0.0059
TACTTTCA | 0.0461 ± 0.077
GTCGCACA | 0.353 ± 0.025
GCGCACCA | -0.0144 ± 0.01
ATTTCGCG | 0.4125 ± 0.00097
TCCATCGA | -0.121 ± 0.022
CAAGCTCC | -0.181 ± 0.059

Sequence | PBM E-score of 8-mer
GACACCGA | 0.286 ± 0.024
AACCTAGC | 0.088 ± 0.041
CTGCGACA | 0.172 ± 0.015
CCTCGCAG | 0.0735 ± 0.061
CGTGTCTA | 0.0962 ± 0.0027
CTCCTGCC | -0.0358 ± 0.0023
GGCGAGAA | 0.339 ± 0.005
GGGTGACC | -0.0479 ± 0.082
CAATAGTG | 0.127 ± 0.061
TAGCGCGA | 0.3803 ± 0.0017
ACGCACCA | 0.0123 ± 0.072
CGGTAAAG | -0.102 ± 0.037
ATGTGCCG | 0.0963 ± 0.036
ATGACGAA | -0.065 ± 0.04
AAAGGTGG | 0.234 ± 0.084
ACGTACTC | 0.061 ± 0.028
CACCTACG | 0.412 ± 0.0089
ACCCCCTC | -0.00817 ± 0.062
CTGTCATC | 0.141 ± 0.036
ATGCCCAC | -0.186 ± 0.051
GGCTTCAA | -0.121 ± 0.014
CTCTAAGA | -0.271 ± 0.053
TCTGTCAA | 0.152 ± 0.039
GGGGTGAC | 0.3431 ± 0.0017
GGTGTCAA | 0.474 ± 0.0055
ATGATAAC | 0.0197 ± 0.036

Sequence | PBM E-score of 8-mer
TACACCCA | 0.129 ± 0.046
ATCGACAC | 0.398 ± 0.025
GCCACCTA | 0.336 ± 0.033
AAGGCGAT | 0.0522 ± 0.036
ACACCTGA | 0.4657 ± 0.0021
CCCGACAG | 0.11 ± 0.0062
AGGGTGAG | 0.137 ± 0.097
AATGGTCG | -0.249 ± 0.14
CTGGGCCA | -0.217 ± 0.042
CATCGCGC | 0.262 ± 0.0094
CTCGCGCC | 0.401 ± 0.013
CGAGGTCC | -0.166 ± 0.06
ACAACACT | 0.37 ± 0.016
CGTTAGCA | 0.394 ± 0.012
AACACGGC | 0.162 ± 0.017
AGACCCCT | -0.245 ± 0.086
CAATGTCG | 0.119 ± 0.014
ATTGCACG | 0.152 ± 0.033
CGCTTTGC | -0.129 ± 0.036
CGTGTCAG | 0.31284 ± 0.00018
CACCTACA | 0.407 ± 0.013
CGCAGGCC | -0.171 ± 0.036
ATCAGAAG | -0.0178 ± 0.033
GAAGTTAA | 0.0494 ± 0.064
AGGTTCTC | 0.0874 ± 0.028
GAGTGACA | 0.373 ± 0.017

Sequence | PBM E-score of 8-mer
GTGTTGGA | 0.382 ± 0.0051
AGCGTCCT | -0.167 ± 0.046
AATGTCAT | -0.164 ± 0.033
GCCTTTCA | -0.0251 ± 0.074
CACCTTTA | 0.404 ± 0.013
AGTGCGGA | 0.265 ± 0.0086
GGTGTCTA | 0.376 ± 0.007
AACAGGTC | 0.14 ± 0.036
ATAGCACA | 0.174 ± 0.035
GAACTGGA | -0.175 ± 0.037
GCTGTCAC | 0.3624 ± 0.0017
CTCGACAC | 0.387 ± 0.029
GTGTCACA | 0.445 ± 0.0066
CCACCTAA | 0.146 ± 0.058
CCAGTGCG | 0.133 ± 0.074
ATCGCTTC | 0.0264 ± 0.017
CAGGTGCG | 0.4533 ± 0.0028
ATTAGAAG | -0.226 ± 0.053
CACCTTGC | 0.4191 ± 0.0029
AAAGGTAT | -0.0701 ± 0.061
